Assay outcomes from PubChem BioAssay.
AI-2 QS modul: Vibrio harveyi AI-2 quorum sensing modulators, primary screen, JMH597 strain, luminescence/OD600 ratio | Vibrio harveyi JMH597 AI-2 luminescence/OD600 ratio, 9 h; hits give low values; strain lacks LuxN and CqsS sensors; 0 = neutral-control median | activity change, % at 7.5 µM | 0.4% of 300,000 active; in the data active = activity change below about -75%, passing the limit was not always enough;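 note: luminescence divided by OD600 gain over 9 h not by final OD600 alone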
Rin1 Abl inh: inhibitors of Rin1-Abl protein binding, primary screen, biochemical, TR-FRET; Tyrosine-protein kinase ABL1 (Homo sapiens) + Ras and Rab interactor 1 (Homo sapiens), …; inhibition, % at 7.35 µM; 0.4% of 360,000 active; in the data active = inhibition above about 5%, passing the limit was not always enough
ARNT-TACC3 inh: disruptors of ARNT/TACC3 protein interaction, primary screen, biochemical, AlphaScreen, single concentration; Transforming acidic coiled-coil-containing protein 3 (Homo sapiens), Q9Y6A5; AlphaScreen His-ARNT PAS-B/GST-TACC3 binding, luminescence; TACC3 fragment carries E629A point mutation; AID 623870, 2012; inhibition, % at 9.99 µM; 0.66% of 390,000 active;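 active = mean inhibition of replicates at least 50% and at least half of replicates each reaching 50%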;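 note: 0% = complete ARNT plus TACC3 wells and 100% = ARNT alone without TACC3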
sPLA2-III inh: human group III sPLA2 inhibitors, primary screen, biochemical, QFRET, BODIPY PC-A2 liposome substrate | Group 3 secretory phospholipase A2 (Homo sapiens), Q9NZ20 | QFRET BODIPY PC-A2 liposome hydrolysis, fluorescence | inhibition, % at 12.2 µM | 0.56% of 370,000 active;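 active = inhibition above mean plus 3 SD of compounds lying within the high and low control bounds, cut at about 19% in these data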;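 note: 0% = median of test compound wells and 100% = no enzyme DMSO wells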
Target sequence (Q9NZ20 whole entry, looked up): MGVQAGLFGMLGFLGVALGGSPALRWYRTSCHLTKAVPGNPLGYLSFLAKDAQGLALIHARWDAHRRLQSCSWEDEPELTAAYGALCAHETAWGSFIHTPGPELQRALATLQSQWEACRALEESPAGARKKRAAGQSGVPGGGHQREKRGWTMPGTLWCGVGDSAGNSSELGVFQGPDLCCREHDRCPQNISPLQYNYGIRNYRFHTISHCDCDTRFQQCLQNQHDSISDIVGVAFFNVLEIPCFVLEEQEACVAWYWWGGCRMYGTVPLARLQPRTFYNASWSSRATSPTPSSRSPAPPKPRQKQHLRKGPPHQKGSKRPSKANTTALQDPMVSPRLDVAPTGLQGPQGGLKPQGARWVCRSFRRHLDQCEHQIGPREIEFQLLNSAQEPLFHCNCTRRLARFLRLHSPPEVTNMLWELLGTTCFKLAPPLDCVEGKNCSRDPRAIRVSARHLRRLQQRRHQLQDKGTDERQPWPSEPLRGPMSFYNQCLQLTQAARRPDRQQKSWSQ
Rin1 Abl conf: Rin1-Abl binding inhibitor retest, confirmation, biochemical, TR-FRET; shares compounds with Rin1 Abl inh; purified proteins; inhibition, % at 7.35 µM; 49% of 1,300 active; AID 602124, 2011
GFP quencher: GFP fluorescence inhibitors and quenchers, artefact control for Rin1-Abl interaction inhibitor project, biochemical | shares compounds with Rin1 Abl inh | inhibitors/quenchers counterscreen | inhibition, % at 6.75 µM | 8.5% of 1,300 active;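 note: ABL1-eGFP fusion protein alone without its partner RIN1-SBP; 0% = protein with vehicle and 100% = wells lacking protein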
GFP quench DR: GFP fluorescence inhibitors and quenchers, dose response, artefact control for Rin1-Abl interaction inhibitor project, biochemical; shares compounds with Rin1 Abl inh; GFP fluorescence interference/quenching counterscreen; IC50, µM; 230 tested, under 10 active; AID 602182, 2012; call rule not given here;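 note: ABL1-eGFP fusion protein alone without its RIN1 binding partner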
ARNT Alpha ctr-1: AlphaScreen signal interference compounds, dose response, artefact control for ARNT-TACC3 interaction inhibitor project, biochemical, luminescence, cherry-pick; shares compounds with ARNT-TACC3 inh; His-ARNT PASB-GST AlphaScreen artifact counter-screen; AC50, µM (highest dose often 68 µM), for the others: at the highest dose activity change, negative = signal decrease; 50% of 1,200 active; AID 651705, 2012;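 active = every separate test run was called active for a drop in luminescence, with AC50 within twice the top valid dose, actives reach about 71 µM in these data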
ARNT Alpha ctr-2: AlphaScreen signal interference by compounds, dose response, artefact control for ARNT/TACC3 disruptor project, biochemical, dual-tagged ARNT, dry powder. AC50, µM. shares compounds with ARNT-TACC3 inh. AID 720564, 2013. 70% of 45 active. Dual-tagged His-ARNT PASB-GST AlphaScreen artifact counter-screen;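 active = luminescence drop, with half-maximal potency fitted within twice the sample's top valid dose, cut at about 70 µM in these data; inactive = the rest, including signal moving the wrong way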
sPLA2 confirm: human group III sPLA2 inhibitors, confirmation, biochemical, QFRET, triplicate. inhibition, % at 12.2 µM. 34% of 2,000 active. shares compounds with sPLA2-III inh. AID 743280, 2014. recombinant hGIII-sPLA2, BODIPY PC-A2 QFRET fluorescence;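 active = mean inhibition across triplicates above the hit cutoff set in the earlier primary screen, cut at about 19% in these data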;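 note: 0% = enzyme with DMSO and 100% = DMSO wells lacking enzyme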
535nm interf: 535nm fluorescence optical interference, confirmation, artefact control for HGIII-sPLA2 inhibitor project, biochemical, QFRET; shares compounds with sPLA2-III inh; BODIPY FL product fluorescence interference; inhibition, % at 12.2 µM; 8.5% of 2,000 active; AID 743282, 2014;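 active = average inhibition above the solvent-only control mean plus 3 SD, cut at about 6% in these data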;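 note: 0% = DMSO with substrate plus product and 100% = DMSO with substrate alone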
BODIPY interf DR: 535nm fluorescence optical interference, dose response, artefact control for HGIII-sPLA2 inhibitor project, biochemical, QFRET; shares compounds with sPLA2-III inh; BODIPY FL product fluorescence interference, cell-free; IC50, µM; 240 tested, under 10 active;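 active = IC50 at or below 10 µM; inactive = IC50 above 10 µM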
Active calls of the source: *; x = not tested or not shown. Only some compounds are listed: those with a hit (about 1.5% of all), similar ones and a draw of the others. Cut-off read from the data, not from the text of the source, unless noted: active = inhibition above about 6.5%; inactive = the rest.

SMILES	AI-2 QS modul	Rin1 Abl inh	ARNT-TACC3 inh	sPLA2-III inh	Rin1 Abl conf	GFP quencher	ARNT Alpha ctr-1	others
Cc1[nH]n(-c2ccccc2)c(=O)c1C(c1ccc(O)c([N+](=O)[O-])c1)c1c(C)[nH]n(-c2ccccc2)c1=O	55	13*	10*	-6	-4	4	-9%
Cc1noc(C)c1NC(=O)Nc1cccc2c1O[C@@H](CN(C)C(=O)Nc1ccc3c(c1)OCO3)[C@@H](C)CN([C@@H](C)CO)C2=O	x	x	-1	x	x	x	x
C[C@H]1CN([C@@H](C)CO)C(=O)c2cccc(NC(=O)c3cnccn3)c2O[C@H]1CN(C)Cc1ccc(Cl)c(Cl)c1	x	x	7	x	x	x	x
S=c1nc(-c2ccccn2)c(-c2ccccn2)n[nH]1	x	2	x	x	x	x	x
C[C@H](CO)N1C[C@H](C)[C@H](CN(C)S(C)(=O)=O)Oc2ccc(NC(=O)CCN3CCOCC3)cc2CC1=O	x	x	-2	x	x	x	x
O=C(Nc1nc(-c2ccccn2)cs1)c1cc(S(=O)(=O)N2CCOCC2)ccc1F	x	0	74*	-5	x	x	23µM*
C[C@@H]1CN([C@H](C)CO)C(=O)Cc2cc(NC(=O)CCN3CCOCC3)ccc2O[C@@H]1CN(C)S(=O)(=O)c1ccccc1	x	x	0	x	x	x	x
CN1CCN(C(=O)c2cccc(-c3cc(O)c4ncccc4c3)c2)CC1	x	26*	75*	-9	33*	7.4*	17µM*
COc1ccccc1CNC(=O)C[C@@H]1C[C@@H]2c3cc(NC(=O)NC4CCCC4)ccc3O[C@@H]2[C@@H](CO)O1	x	x	8	x	x	x	x
C[C@H]1CN([C@@H](C)CO)C(=O)c2cc(-c3cccc(C#N)c3)cnc2O[C@@H]1CN(C)Cc1cncnc1	x	x	-4	x	x	x	x
CCN(CC)S(=O)(=O)c1cccc(C(=O)N/N=C/c2ccc(O)c(O)c2O)c1	x	18*	59*	12	15*	11*	19µM*
CCN=c1scc(-c2cccs2)n1/N=C/c1cc(OC)ccc1O	x	1	9	10	x	x	x
CC(Oc1ccc(F)cc1)C(=O)Nc1nc(-c2ccccn2)cs1 (stereo not drawn)	20	-3	63*	-1	x	x	66µM*
COc1ccc(/C=N/NC(=O)c2cc(O)c(O)c(O)c2)cc1Cn1cc([N+](=O)[O-])cn1	30	29*	18	21*	29*	11*	x	sPLA2 confirm=27*;535nm interf=-10
Cc1ccccc1NC(=O)c1nc2nccc(C)n2n1	19	-6	-2	x	x	x	x
Oc1c(CN2CCOCC2)cc(COCc2ccccc2)c2cccnc12	26	11*	56*	0	3	1	4µM*
CN(C)c1ccc(C=c2c3cc([N+](=O)[O-])ccc3n3c2cc(-c2ccccc2)[n+]3C)cc1	x	37*	8	48*	4	35*	x	sPLA2 confirm=98*;535nm interf=-9;BODIPY interf DR=>122
c1ccc(-c2nn[nH]n2)nc1	27	0	67*	13	x	x	53µM*
O=C(Nc1nc(-c2ccccn2)cs1)c1ccc(F)c(S(=O)(=O)N2CCOCC2)c1	x	-3	68*	-7	x	x	9µM*
c1ccc(-c2nn[nH]n2)cc1	18	-2	-8	2	x	x	x
Cc1ccc(C(=O)Nc2nc(-c3ccccn3)cs2)cc1S(=O)(=O)N1CCOCC1	x	-3	66*	-1	x	x	24µM*	ARNT Alpha ctr-2=10*
COCC(=O)Nc1ccc2c(c1)[C@@H]1C[C@@H](CC(=O)N(C)C)O[C@@H](CO)[C@@H]1O2	x	x	-3	x	x	x	x
C[C@@H]1CCCCO[C@H](CN(C)C(=O)c2ccccc2)[C@@H](C)CN([C@@H](C)CO)C(=O)c2cc(NC(=O)c3ccccc3)ccc2O1	x	x	-14	x	x	x	x
CN1CCN(C(c2ccccn2)c2cc(Cl)c3cccnc3c2O)CC1 (stereo not drawn)	-31	26*	52*	10	22*	4	21µM*	GFP quench DR=>68
O=C(c1cc2ccccc2cc1O)N1CCN(c2ccccn2)CC1	35	0	1	-35	x	x	x
SMILES	AI-2 QS modul	Rin1 Abl inh	ARNT-TACC3 inh	sPLA2-III inh	Rin1 Abl conf	GFP quencher	ARNT Alpha ctr-1	others
CC(C)N=c1scc(-c2cccs2)n1/N=C/c1ccc(O)c(O)c1O	x	14*	59*	38*	12*	2	x	sPLA2 confirm=54*;535nm interf=2;BODIPY interf DR=>122
c1ccc(-c2n[nH]c(-c3ccccn3)n2)nc1	18	4	60*	7	x	x	7.5µM*
COc1ccc(-c2cnc3c(c2)C(=O)N([C@@H](C)CO)C[C@H](C)[C@@H](CN(C)C(=O)CN(C)C)O3)cc1	x	x	-1	x	x	x	x
Cc1cc(OCc2cccc(Cl)c2)c(C)cc1CN1CCOCC1	9	-2	-9	0	x	x	x
Cc1[nH][nH]c(=O)c1C(c1c(C)[nH][nH]c1=O)c1cn(Cc2cccc3ccccc23)c2ccccc12	x	19*	26*	-5	6.5*	3	46µM*
CN1CCN(c2cc(-c3cc(O)c4ncccc4c3)ccn2)CC1	x	14*	69*	18	17*	10.0*	11µM*
Cc1ccnc2nc(C(=O)Nc3nc(-c4ccccn4)cs3)nn12	96	-3	66*	3	x	x	14µM*
Cc1[nH][nH]c(=O)c1C(c1c(C)[nH][nH]c1=O)c1cn(C)c2ccccc12	x	-1	36	7	x	x	x
